This is part of a sample that, as a whole, favours compounds with a hit. Of some 83,000 tested, about 20% had one in any assay.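 Each cell line was grown in a 96-well plate and treated with one concentration of compound for 48 hours. Values below 10 were considered active.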 Calls of active or inactive are those of the source.
Experiments:
Experiment in all cases: NCI-60 one-dose screen, 48 h (100 = growth as untreated, 0 = no growth, -100 = all killed)
SK-MEL-2 melanoma = conditions: 10 µM
EKVX NSCLC = conditions: 10 µM
SN12C renal = conditions: 10 µM
UO-31 renal = conditions: 10 µM
TK-10 renal = conditions: 10 µM unless noted
ACHN renal = conditions: 10 µM
CAKI-1 renal = conditions: 10 µM
A498 renal = conditions: 10 µM
CCRF-CEM leukemia = conditions: 10 µM
MOLT-4 leukemia = conditions: 10 µM
RPMI-8226 leukemia = conditions: 10 µM
OVCAR-8 ovarian = conditions: 10 µM
OVCAR-5 ovarian = conditions: 10 µM
OVCAR-4 ovarian = conditions: 10 µM
SK-OV-3 ovarian = conditions: 10 µM
IGROV1 ovarian = conditions: 10 µM
OVCAR-3 ovarian = conditions: 10 µM
HS 578T breast = conditions: 10 µM
NCI/ADR-RES ovarian = conditions: 10 µM
SR leukemia = conditions: 10 µM

Measured: growth

COc1ccc(C2(O)CCCCC2)cc1
inactive: SK-MEL-2 melanoma 107% | EKVX NSCLC 105% | SN12C renal 101% | UO-31 renal 97% | TK-10 renal 113% | ACHN renal 115% | CAKI-1 renal 100% | A498 renal 86.9% | CCRF-CEM leukemia 96.1% | MOLT-4 leukemia 97.5% | RPMI-8226 leukemia 95.6% | OVCAR-8 ovarian 107% | OVCAR-5 ovarian 111% | OVCAR-4 ovarian 112% | SK-OV-3 ovarian 107% | IGROV1 ovarian 111% | OVCAR-3 ovarian 116% | HS 578T breast 93.5% | NCI/ADR-RES ovarian 104%

S=c1sc2ccccc2n1CN1CCCCC1
inactive: SK-MEL-2 melanoma 94% | EKVX NSCLC 104% | SN12C renal 109% | UO-31 renal 77.2% | TK-10 renal 93.7% | ACHN renal 98.7% | CAKI-1 renal 88.2% | A498 renal 96.5% | CCRF-CEM leukemia 102% | MOLT-4 leukemia 112% | OVCAR-8 ovarian 99.6% | OVCAR-5 ovarian 85% | SK-OV-3 ovarian 94.5% | IGROV1 ovarian 105% | OVCAR-3 ovarian 93.3% | HS 578T breast 100% | NCI/ADR-RES ovarian 93.4%

CC(C)COC(=O)COC(=O)OCCOCCOC(=O)OCC(=O)OCC(C)C
inactive: SK-MEL-2 melanoma 94.2% | EKVX NSCLC 119% | SN12C renal 97.9% | UO-31 renal 89.8% | TK-10 renal 91.9% | ACHN renal 95.7% | CAKI-1 renal 116% | A498 renal 99.9% | CCRF-CEM leukemia 106% | RPMI-8226 leukemia 97.3% | OVCAR-4 ovarian 110% | SK-OV-3 ovarian 100% | IGROV1 ovarian 105% | OVCAR-3 ovarian 126% | HS 578T breast 124% | NCI/ADR-RES ovarian 106%

N#C/C(=C\c1cc(O)c(O)c(O)c1)C(N)=O
inactive: SK-MEL-2 melanoma 123% | EKVX NSCLC 97.4% | SN12C renal 107% | UO-31 renal 110% | TK-10 renal 116% | ACHN renal 96.6% | CAKI-1 renal 93.6% | A498 renal 119% | CCRF-CEM leukemia 74% | SR leukemia 72.9% | RPMI-8226 leukemia 19.6% | OVCAR-5 ovarian 98.2% | OVCAR-4 ovarian 45.7% | SK-OV-3 ovarian 110% | IGROV1 ovarian 122% | OVCAR-3 ovarian 107% | HS 578T breast 110% | NCI/ADR-RES ovarian 102%

CCOC(=O)C(C#N)Cc1ccccc1 (configuration not stated)
inactive: SK-MEL-2 melanoma 114% | EKVX NSCLC 114% | SN12C renal 103% | UO-31 renal 94.5% | TK-10 renal 106% | ACHN renal 110% | CAKI-1 renal 98.7% | A498 renal 114% | CCRF-CEM leukemia 102% | MOLT-4 leukemia 123% | RPMI-8226 leukemia 101% | OVCAR-8 ovarian 115% | OVCAR-5 ovarian 103% | OVCAR-4 ovarian 114% | SK-OV-3 ovarian 123% | IGROV1 ovarian 114% | OVCAR-3 ovarian 117% | HS 578T breast 112% | NCI/ADR-RES ovarian 117%

O=C(O)c1ccnc(Br)c1
inactive: SK-MEL-2 melanoma 105% | EKVX NSCLC 98.1% | SN12C renal 113% | UO-31 renal 91.4% | TK-10 renal 104% | ACHN renal 108% | CAKI-1 renal 97.8% | A498 renal 88.7% | CCRF-CEM leukemia 112% | MOLT-4 leukemia 116% | RPMI-8226 leukemia 115% | OVCAR-8 ovarian 103% | OVCAR-5 ovarian 107% | OVCAR-4 ovarian 107% | SK-OV-3 ovarian 101% | IGROV1 ovarian 117% | OVCAR-3 ovarian 112% | HS 578T breast 107% | NCI/ADR-RES ovarian 111%

CC1(C)N=C(N)N=C(N)N1c1cccc(Br)c1
inactive: SK-MEL-2 melanoma 65.3% | EKVX NSCLC 45.1% | SN12C renal 37.3% | UO-31 renal 50.2% | TK-10 renal 51.7% | ACHN renal 30.2% | CAKI-1 renal 70% | A498 renal 104% | CCRF-CEM leukemia 36.1% | MOLT-4 leukemia 41.4% | RPMI-8226 leukemia 43.9% | OVCAR-8 ovarian 33.1% | OVCAR-4 ovarian 49.7% | SK-OV-3 ovarian 44.3% | IGROV1 ovarian 54.9% | OVCAR-3 ovarian 52.8%

CCOc1ccc(/C=N/N=C(N)N)cc1OCC
inactive: SK-MEL-2 melanoma 113% | EKVX NSCLC 91.8% | SN12C renal 108% | UO-31 renal 74.7% | TK-10 renal 106% | ACHN renal 97.4% | CAKI-1 renal 95.7% | A498 renal 101% | CCRF-CEM leukemia 95.4% | SR leukemia 76.3% | RPMI-8226 leukemia 101% | OVCAR-5 ovarian 101% | SK-OV-3 ovarian 106% | IGROV1 ovarian 95.9% | OVCAR-3 ovarian 107% | NCI/ADR-RES ovarian 109%

CCOC(=O)C(=O)C=P(c1ccccc1)(c1ccccc1)c1ccccc1
inactive: SK-MEL-2 melanoma 99.6% | EKVX NSCLC 105% | SN12C renal 103% | UO-31 renal 90.2% | TK-10 renal 99% | ACHN renal 108% | CAKI-1 renal 101% | A498 renal 105% | CCRF-CEM leukemia 99.9% | MOLT-4 leukemia 101% | RPMI-8226 leukemia 102% | OVCAR-8 ovarian 107% | OVCAR-5 ovarian 101% | OVCAR-4 ovarian 111% | SK-OV-3 ovarian 109% | IGROV1 ovarian 102% | OVCAR-3 ovarian 103% | HS 578T breast 105% | NCI/ADR-RES ovarian 103%

CC1CCC(C(=O)O)N1 (configuration not stated)
inactive: SK-MEL-2 melanoma 91.5% | EKVX NSCLC 107% | SN12C renal 92.7% | UO-31 renal 76.5% | TK-10 renal 101% | ACHN renal 91.6% | CAKI-1 renal 92.3% | A498 renal 84% | CCRF-CEM leukemia 101% | MOLT-4 leukemia 87.8% | RPMI-8226 leukemia 105% | OVCAR-8 ovarian 112% | OVCAR-5 ovarian 91.5% | OVCAR-4 ovarian 99% | SK-OV-3 ovarian 94.2% | IGROV1 ovarian 101% | OVCAR-3 ovarian 109% | HS 578T breast 106% | NCI/ADR-RES ovarian 93%

CCOC(=O)c1[nH]c(C)c(C(C)=O)c1C
inactive: SK-MEL-2 melanoma 122% | EKVX NSCLC 100% | SN12C renal 90.8% | UO-31 renal 79.3% | TK-10 renal 98.4% | ACHN renal 97% | CAKI-1 renal 87.3% | A498 renal 91% | CCRF-CEM leukemia 91.6% | MOLT-4 leukemia 59.1% | OVCAR-8 ovarian 96.1% | OVCAR-5 ovarian 88% | OVCAR-4 ovarian 86.8% | SK-OV-3 ovarian 101% | IGROV1 ovarian 102% | OVCAR-3 ovarian 95% | HS 578T breast 91.6% | NCI/ADR-RES ovarian 98%
active: RPMI-8226 leukemia -7.82%

O=C(CCNNC(=O)c1ccncc1)NCc1ccccc1
active: CCRF-CEM leukemia 5.43%
inactive: SK-MEL-2 melanoma 94.3% | EKVX NSCLC 106% | SN12C renal 97.1% | UO-31 renal 91.3% | TK-10 renal 133% | ACHN renal 93% | CAKI-1 renal 109% | A498 renal 110% | MOLT-4 leukemia 99% | RPMI-8226 leukemia 87.2% | OVCAR-5 ovarian 105% | OVCAR-4 ovarian 96.3% | SK-OV-3 ovarian 104% | IGROV1 ovarian 92.3% | OVCAR-3 ovarian 102% | NCI/ADR-RES ovarian 96.5%

CCOc1ccccc1/C=N/Nc1nc2ccccc2o1
inactive: SK-MEL-2 melanoma 91.3% | EKVX NSCLC 101% | SN12C renal 92.2% | UO-31 renal 86.5% | TK-10 renal 104% | ACHN renal 103% | CAKI-1 renal 110% | A498 renal 92.1% | CCRF-CEM leukemia 95.8% | MOLT-4 leukemia 81.7% | RPMI-8226 leukemia 105% | OVCAR-8 ovarian 108% | OVCAR-5 ovarian 97.3% | OVCAR-4 ovarian 41.9% | SK-OV-3 ovarian 94.2% | IGROV1 ovarian 116% | OVCAR-3 ovarian 122% | HS 578T breast 101% | NCI/ADR-RES ovarian 97.6%

CN1C(=O)CN2CCc3ccccc3C2c2cc(Cl)ccc21 (configuration not stated)
active: IGROV1 ovarian -12.2% | HS 578T breast -5.49%
inactive: SK-MEL-2 melanoma 81.7% | EKVX NSCLC 91.5% | SN12C renal 85.1% | UO-31 renal 74.3% | TK-10 renal 111% | ACHN renal 93.6% | CAKI-1 renal 81% | A498 renal 54.5% | CCRF-CEM leukemia 93.6% | MOLT-4 leukemia 105% | RPMI-8226 leukemia 88.3% | OVCAR-8 ovarian 101% | OVCAR-4 ovarian 104% | SK-OV-3 ovarian 90.7% | OVCAR-3 ovarian 103% | NCI/ADR-RES ovarian 96.7%

COC(=O)Nc1nc2ccc(C(=O)c3ccc(F)cc3)cc2[nH]1
inactive: EKVX NSCLC 36.7% | SN12C renal 29.8% | TK-10 renal 17.3% | ACHN renal 33.2% | CAKI-1 renal 15.2% | OVCAR-5 ovarian 27.3% | OVCAR-4 ovarian 55.5% | SK-OV-3 ovarian 42.6%
active: SK-MEL-2 melanoma -20.1% | UO-31 renal 1.98% | A498 renal 7.59% | CCRF-CEM leukemia -46% | MOLT-4 leukemia -27% | RPMI-8226 leukemia -27.1% | OVCAR-8 ovarian 6.47% | OVCAR-3 ovarian -74.4% | HS 578T breast -5.44% | NCI/ADR-RES ovarian -5.09%

Cc1cc(N)c(S(=O)(=O)O)c(N)c1
active: MOLT-4 leukemia 5.11%
inactive: SK-MEL-2 melanoma 109% | EKVX NSCLC 98.9% | SN12C renal 93.8% | UO-31 renal 79.1% | TK-10 renal 105% | ACHN renal 100% | CAKI-1 renal 90.1% | A498 renal 101% | CCRF-CEM leukemia 98.1% | RPMI-8226 leukemia 95.6% | OVCAR-8 ovarian 109% | OVCAR-4 ovarian 103% | SK-OV-3 ovarian 100% | IGROV1 ovarian 130% | OVCAR-3 ovarian 112%

O=c1cc(-c2ccccc2)nc2cc(-c3ccco3)[nH]n12
inactive: SK-MEL-2 melanoma 102% | EKVX NSCLC 89.7% | SN12C renal 96% | UO-31 renal 74.6% | TK-10 renal 124% | ACHN renal 91% | A498 renal 82.1% | CCRF-CEM leukemia 78.7% | MOLT-4 leukemia 87% | SR leukemia 13.1% | RPMI-8226 leukemia 71.6% | OVCAR-8 ovarian 101% | OVCAR-5 ovarian 116% | OVCAR-4 ovarian 91.5% | SK-OV-3 ovarian 90.3% | IGROV1 ovarian 70.5% | OVCAR-3 ovarian 93.7% | HS 578T breast 89.2% | NCI/ADR-RES ovarian 98.9%

CCCCCCCCCCCCCCCCC1CC(=O)OC1=O (configuration not stated)
inactive: SK-MEL-2 melanoma 113% | EKVX NSCLC 96.9% | SN12C renal 101% | UO-31 renal 93.5% | TK-10 renal 107% | ACHN renal 110% | CAKI-1 renal 97.9% | CCRF-CEM leukemia 96.5% | MOLT-4 leukemia 118% | SR leukemia 99.3% | RPMI-8226 leukemia 108% | OVCAR-8 ovarian 101% | OVCAR-4 ovarian 108% | SK-OV-3 ovarian 106% | IGROV1 ovarian 124% | OVCAR-3 ovarian 119% | HS 578T breast 106% | NCI/ADR-RES ovarian 113%

From PubChem BioAssay (NCI)
